# Results taken from the supplement of paper PMC12632987.
# In all, about 2,300 sequences were measured (“median log2 fold change of GCK-ALFA target abundance (FLAG IP / Myc IP barcode read proportion)”: median about 0.095, lowest 2% from about -0.47 on). The sample as a whole holds a higher share of the lowest values than the screen did.
# B1: LC3A_28_1195 (protein)
# chain: SLAEETIKKIREQAKKALEEGDGAVIEVNISKELSDEGIDKILETIKEEAAKLADLESVSIIINVESGVSQENIDKIADTGEEIEEKYPNVTVIIALDED
# B2: LC3A_28_898 (protein)
# chain: MSALESAEAALAAVRAAVAAGDQAPLVLEVKAPSTEEDTEKLIELLEEIAREASQLTGVTIVIDIDESVSEENQQKLIDKAEELEKKYPNVTVIIALPES
# B3: LC3A_28_683 (protein)
# chain: SETDESIEKALKKAKEALEKGKPEVIEIKVSGDTTEEELEKILEALEEIAEIANKVPGSAIIIDIDADLPQEFRDKLIDKAEELEEKYPNVTIIFALEER
# B4: LC3A_free_0_2122 (protein)
# chain: KKTVVEVVVILDESTSKETAEEIYEKLKEKAEELAKEAGAEVESSLSEVDGSYIITIKITLPTDDIDKALELEDKLVETAEEIAKEAGVEATIYSSVYLE
# B5: LC3A_3_1412 (protein)
# chain: LEERREALLAELRAAGWSEETLAAVEELLEALLARGAEEEAERALELLRAARDLPSERLLEVVEEALRALREEGLSPEEVIALLEELLRVARAEQEIEEL
# B6: LC3A_28_1281 (protein)
# chain: SEIEEEIERAIKEAKEAKEKGEPAVIEIEVPGDATEEEIEKVIKGLEEIAEILKDIPNQAIVINVDSGVKEEHIDKLVDKAEEIEEKYPNVTVIIALDED
# B7: LC3A_3_1385 (protein)
# chain: MEEEMEKTLERLREAGHSEETIEAARKALEALIEKGYENSAKTFIELLDELIHLPDELLLELFEDVLELIETEDIDEETLTEKIKEIASVYKNESEIEEL
# B8: LC3A_free_26_2139 (protein)
# chain: EKFVDIYLIDEAIDALEKAKELAKKIEGIGEKLVKLLEEALKLIEKETLESLEKAIKILKEIKELIEKDKTIDEETKKELLELVTKALEKVEEVVKIMKE
# B9: LC3A_3_1411 (protein)
# chain: LEERLAATEALLREAGHSEETLAAFRRLVELLLERGAEEEAERVLELVAEAKDISSEDLLAVLEEVIRALEEEGASPEEAVERLEELLRIARAEQEIEEL
# B10: LC3A_147_452 (protein)
# chain: ATYVITVDVLLRNDPELAERIEEEIKKIGEENGAEVEVEREEIQETPTTTEYFLRVTLKTTDEEKALKALQEVSELLDRTAEEHPESFLGAMISFEKIED
# B11: LC3A_28_846 (protein)
# chain: SKTEEDIEKALKEAKEAAKKGEPAVIELKVYKGDTEEEIEKIIEALEEIAEILKDLPNQAILINFEEVIDEEHQNKILDKAEEIEKKYPNVTVIIALPEE
# B12: LC3A_28_844 (protein)
# chain: SKTEKDIKEALERAKRAAEEGKSEVITIKVYKGDTEEEINKIIETLEEIAEILKDLPNQAILIDFEEKIDEEHQNKIIDKAEEIEKKYPNITVIIALPEE
# B13: LC3A_28_842 (protein)
# chain: SKTEENIKKALAEAKEAAEKGESKVITLKVYKGDTEEEIDKIIETLEEIAEILKDLPNQAIIIEFEEPIDPEHQDKIIDKAEEIEKKYPNITVIIALPEE
# B14: LC3A_132_311 (protein)
# chain: SEEKYKEIKEELEKKLKEAEKNIKDKEKVEKLLEEIRKLLEEAEEELSPEQVAELYDEVADRLWKLSQKALEAGQEDVALELDAAAIEAASRSLEAEKLI
# B15: LC3A_free_46_2418 (protein)
# chain: YRGIVEADLLGLTEEQVEEVIERVKEKAKRLEEEYGVKVEVEVEVEKNEDGTYFLRIKVTIEGEDREKVEKAANEVVDLLEKLADEYGAAMIISIEFEEL
# B16: LC3A_147_515 (protein)
# chain: MYEVDIDILVKREGEEEVLEELEEILEELREEGYEVEVLEKRIEREGDEVFIYVKVLIRAPTPEEAEKAVNRLISRLEELEEKHKDLILGSLISVEKIEP
# B17: LC3A_147_484 (protein)
# chain: MRVYVDVLVDDEETAEELVRLMEATVEELRAQGIRVELRVEIEEVEPGVYFVEIEVEIEAETEEEEQAAAQRVIDALEAFDEANKDRVLGTLISVEREER
# B18: LC3A_132_312 (protein)
# chain: MEEKYAEIKARLDALLDEAAANIKDKAKVQALLKEIKALLEEAEKELTPEQVAELYDYVADRLDALSQQALAAGQEDVALDLDAASIEAASRSLEAEKKI
# B19: LC3A_free_8_2551 (protein)
# chain: NSQEFAEKVSEIIDEAEEKVKKILTENGVDREKRLLLELLFGEIIIEVISLRDKSKEEIAKAAKEGLEEVKEEAESLDEETKAKVNAVIDEAEAKIEALL
# B20: LC3A_28_1011 (protein)
# chain: MSLIEKTKEEAKKAIEEAKKGEDAFLEVEITEEATEEEVKEVLEIIEETAEEISKIENVKLYIVVDFDGDQEKLDLITDGLEEIEEKYPNVSSIIAYDEK
# B21: LC3A_28_1012 (protein)
# chain: MSLIEATKKEAKAAIEEAKKGEDAFLEVTITEEATEEEVKEVLKIIEETAEEISKIPNVKLYVVIDFDGSQEKLDIITDRMEEIEKKYPNVSVVIAYDEK
# B22: LC3A_28_1147 (protein)
# chain: SAEVEAAKKQIDEDAEKDKNEEEVYLNVTITSSMTKEEVEEIMDHVEEVVEKLKDKKKIYVVVTFTEPVSQEVLDTALEKGDEIEKKFPKVDVIVALPEY
# B23: LC3A_28_1155 (protein)
# chain: SAEVEEAKKLIDEDAERDKDEEEVYLEVKITSSVTVEEAREIMDHVEEVVEKLKDKKKIYVVVTFEEPVSQEVLDEVLRRAEEIEEKFPNVDVIIALPED
# B24: LC3A_28_1154 (protein)
# chain: SANVEAAKKQIDEDAEKDKDEEEVYLNVTITSEDTVEEAKEIMEHVEEVVEKLKDKKKIYVVITFEEPVSQEVLDTVLEKAEEIEKKFPNVSVIIALPED
# B25: LC3A_free_8_2523 (protein)
# chain: ASQAFADAAVKILDELEEKLVKLLKEKGASRLDILEAELLVGSIIAEVISLVDESIEAILKSIKEGLEELVEELEEHKEEVTKLANEALKKIEEKAKELK
# B26: LC3A_3_1539 (protein)
# chain: LEEEIEAALALLREAGASEETLAAFREAAEALLERGYEEALRELIRETRELIDAPSELLLAFFEEVLALVRTSDLSEEELIAEIRRIARTTRNEAEIEEL
# B27: LC3A_62_2043 (protein)
# chain: MYLATVDVDILAKDEEAAEKIYEEIKKKLEELKKKDPNIKYEVKLDKENKYVSVTVTYEAETLEEAEKKAQEIEDELDEILEKNEDLIKAALISREITKL
# B28: LC3A_28_882 (protein)
# chain: SKALESAEKALEEVKKAVEAGDKEPLVLEVEAPSDEENTEKFLKLLEELAKEASKLPGVTIIVNIDSSVSQELRDKIIDKAEELEKKYPNVTIIIALPED
# B29: LC3A_147_504 (protein)
# chain: VKLEVYIDIITKNATEEVKEFVKEIEKELKEKGFEVKVKIKIEKLDEDTDYIEIEIEIKAETEEKAKEAANYIIDKFEEFEEKNKDKILGSLISVEIEKE
# Molecular target: MAP1LC3A, Q9H492
# Experiment: median log2 fold change of GCK-ALFA target abundance (FLAG IP / Myc IP barcode read proportion) (log2 ratio); each designed protein is fused to an ALFA-tag nanobody in HEK293 cells to bring the named protein to FLAG-tagged glucokinase (GCK); Myc marks an untargeted standard; higher = target protein stabilised (more abundant)
# Conditions: target protein: 3xFLAG-MCP-GCK-ALFA reporter; HEK293 landing pad (RPLP)
# Summary of the method: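 HEK293 landing-pad cells received a recombined binder library fused to the ALFA nanobody and were induced with 2 μg mL^−1 doxycycline, then transfected with a plasmid encoding a FLAG-tagged target and a Myc-tagged standard. Lysates were collected after 48 h for anti-FLAG and anti-Myc immunoprecipitation, and the circular RNA barcodes were reverse transcribed, amplified and sequenced. Target abundance for each binder is the median log2 ratio of FLAG to Myc barcode read proportions. Barcodes had to reach a proportion of at least 10^−7 in both replicates, each binder needed at least 3 barcodes per replicate, a pseudocount of 10^−6 was applied, and the two replicates were pooled.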
row,Binder,median log2 fold change
1,B1,0.229
2,B2,0.201
3,B3,-0.521
4,B4,-0.221
5,B5,0.243
6,B6,-0.286
7,B7,0.082
8,B8,0.132
9,B9,0.212
10,B10,-0.0647
11,B11,-0.293
12,B12,-0.471
13,B13,-0.297
14,B14,0.256
15,B15,0.196
16,B16,-0.205
17,B17,-0.559
18,B18,0.361
19,B19,-0.172
20,B20,-0.21
21,B21,-0.527
22,B22,-0.475
23,B23,-0.446
24,B24,-0.142
25,B25,-0.0394
26,B26,0.318
27,B27,0.16
28,B28,-0.094
29,B29,-0.32
